# In PubChem BioAssay:
# Calls of active or inactive are those of the source. Unless noted, no rule for the calls is given here.
# What was measured:
# [1] = test system: XIP peptide (Xip251-270) binding; assay: XIP fragment 251-270 binding compounds – biochemical, small-molecule microarray, fluorescence 635/667 nm, 0.1 µg/mL protein, primary screen (AID 1182); conditions: fluorescent protein binding, 635 nm, higher = more signal, called active from +8 up or from −8 down
# XIP peptide (Xip251-270) = assay: compounds binding XIP fragment 251-270 – biochemical, small-molecule microarray, fluorescence 635/667 nm, 0.5 µg/mL protein, primary screen (AID 1183); conditions: fluorescence 635 nm, higher = more signal
# [2] = blood-stage malaria parasite viability loss – strain 3D7, DAPI fluorescence, 100 nL, primary screen (AID 1184);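 also: parasites grown inside human red blood cells in medium with human serum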; conditions: P. falciparum 3D7 growth, 3 d, higher = more signal
# [3] = biological target: Homeobox protein Hox-A13 (Mus musculus) (UniProt Q62424); assay: disruptors of Hoxa13 oligonucleotide interaction – biochemical, fluorescence polarization, labeled oligonucleotide, primary screen (AID 1185); conditions: Hoxa13:DNA binding, 15 min, higher = more signal, called active from +8 up or from −8 down
# [4] = blockers of DNA damage checkpoint Chk1 activation – imaging, HeLa, hydroxyurea, phospho-Chk1 antibody, percent positive cells, primary screen (AID 1186); conditions: hydroxyurea-induced phospho-Chk1 immunofluorescence imaging, higher = more signal
# [5] = blockers of DNA damage checkpoint Chk1 activation – imaging, HeLa, hydroxyurea, phospho-Chk1 nuclear intensity, primary screen (AID 1187); conditions: hydroxyurea-induced phospho-Chk1 immunofluorescence imaging, higher = more signal
# Chain of Homeobox protein Hox-A13 (Mus musculus) (Q62424 whole entry, looked up): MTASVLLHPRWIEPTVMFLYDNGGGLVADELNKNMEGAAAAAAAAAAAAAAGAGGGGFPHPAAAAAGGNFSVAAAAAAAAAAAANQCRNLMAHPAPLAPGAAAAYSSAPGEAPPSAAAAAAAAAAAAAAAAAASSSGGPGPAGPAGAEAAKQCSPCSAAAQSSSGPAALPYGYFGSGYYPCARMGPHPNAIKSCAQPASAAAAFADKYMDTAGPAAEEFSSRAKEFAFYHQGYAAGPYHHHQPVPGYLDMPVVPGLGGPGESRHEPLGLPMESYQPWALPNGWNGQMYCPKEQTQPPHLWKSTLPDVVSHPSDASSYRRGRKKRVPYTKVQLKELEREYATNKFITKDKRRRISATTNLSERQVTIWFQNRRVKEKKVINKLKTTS
SMILES,composite z-score [1],composite z-score (XIP peptide (Xip251-270)),z-score [2],z-score [3],z-score [4],z-score [5]
C=C(C(=O)CC[C@H](OC(=O)c1ccccc1-c1ccccc1C(=O)O)c1cccc(OCCO)c1)C(C)C,-0.145 (inactive),0.232,-2.12,-5.93 (inactive),0.442 (inactive),-0.51 (inactive)
COC(=O)[C@@H]1N=C(c2ccc(OCCCO)cc2)O[C@@H]1C,0.0312 (inactive),0.232,0.985,-2.44 (inactive),-0.749 (inactive),-0.626 (inactive)
CC(c1ccccc1)C(O)C1C=CC2C(=O)N(C)C(=O)C2N1Nc1ccccc1 (centres undefined),0.255 (inactive),0.726,0.139,-3.9 (inactive),0.378 (inactive),-0.484 (inactive)
CC1CC/C=C\[C@H]2OC34C=CCN(C(C)C)C(=O)[C@H]3N(CCO)C(=O)[C@@H]4C2C(=O)O1 (some centres undefined),-0.319 (inactive),-0.472,-1.22,-2.91 (inactive),0.147 (inactive),0.0498 (inactive)
C=CC[C@@]1(C(=O)NCCCOC)N=C(c2ccc(OCCCO)cc2)O[C@@H]1c1ccccc1,1.42 (inactive),0.805,-1.95,-4.75 (inactive),-0.339 (inactive),-0.343 (inactive)
COC(=O)C1=CC(CCCO)=CC(c2cccs2)N(C)C=C1C(=O)OC (centres undefined),0.0334 (inactive),0.819,-0.389,-7.53 (inactive),0.176 (inactive),0.219 (inactive)
C=CCNC(=O)[C@@H]1[C@H]2C(=O)O[C@H](c3ccccc3)[C@H](c3ccccc3)N2[C@H](c2ccccc2OCCO)[C@@]12C(=O)Nc1ccc(C#CCC(C(=O)OC)C(=O)OC)cc12,1.56 (inactive),0.343,-2.1,-3.02 (inactive),0.0648 (inactive),-0.246 (inactive)
COC(=O)[C@@]1(Cc2ccc(F)cc2)[C@H]2c3cc(C(=O)N4CCCC4)n(Cc4ccc(C)c(F)c4F)c3C[C@H]2CN1C(=O)c1ccccc1,-0.0082 (inactive),-0.953,-1.53,-6.02 (inactive),0.533 (inactive),0.459 (inactive)
COc1ccc([Si](C)(C)[C@@H]2[C@@H](CC(=O)N3Cc4ccccc4C[C@H]3CO)O[C@]3(C(=O)N(Cc4ccc(N5C(=O)c6cccc7cccc5c67)cc4)c4ccccc43)[C@H]2C)cc1,0.685 (inactive),0.747,-0.962,-1.98 (inactive),0.143 (inactive),0.973 (inactive)
